This is a sample that favours compounds with a hit; in the whole collection about 0.9% have one here.
PPARg SRC-3 ag – agonists of human PPARgamma SRC-3 coactivator recruitment. P37231. biochemical PPARgamma/SRC-3 coactivator recruitment assay. activation, % at 8 µM. hit rate 0.26% among 200,000; in the data active = activation above about 23%;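 note: 0% = DMSO and 100% = reference agonist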
PPARg SRC-2 ag – PPARgamma-driven SRC-2 recruitment agonism; PPARgamma LBD-SRC-2 recruitment, biochemical; activation, % at 8 µM; hit rate 0.34% among 200,000; AID 1032;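 note: 0% = vehicle and 100% = reference agonist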
PPARg SRC-1 ag – agonists of human PPARgamma SRC-1 coactivator recruitment | activation, % at 8 µM | AID 631 | hit rate 0.41% among 200,000 | PPARgamma-SRC-1 coactivator recruitment biochemical assay | P37231; in the data active = activation above about 19%;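 note: 0% = DMSO and 100% = reference agonist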
SRC1 TRFRET art – counter-screen for PPARgamma SRC-1 recruitment agonists: TR-FRET artefact | TR-FRET detection artefact counter-screen, emission ratio; active compounds read high | TR-FRET ratio at 8 µM | hit rate 0.34% among 99,000 | AID 1051; in the data active = TR-FRET ratio above about 2300
TR-FRET SRC-2 ct – flags TR-FRET format artefacts in PPARgamma SRC-2 recruitment agonist screen. AID 1049. hit rate 0.4% among 200,000. TR-FRET ratio at 8 µM. TR-FRET artefact counter-screen; active compounds read high; in the data active = TR-FRET ratio above about 2000
SRC3 TRFRET art – counter-screen for PPARgamma SRC-3 recruitment agonists: TR-FRET artefact. PPARgamma/SRC-3 format; active compounds read high. TR-FRET ratio at 8 µM. hit rate 0.39% among 99,000. AID 1048; in the data active = TR-FRET ratio above about 2000
PPARg SRC2 conf – human PPARgamma SRC-2 recruitment agonism, confirmation; shares compounds with PPARg SRC-3 ag; biochemical SRC-2 recruitment by PPARgamma; activation, % at 8 µM; hit rate 52% among 790; AID 1297;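 note: 0% = vehicle alone and 100% = reference agonist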
PPARg SRC1 conf – human PPARgamma SRC-1 recruitment agonism, confirmation; activation, % at 8 µM; shares compounds with PPARg SRC-3 ag; PPARgamma–SRC-1 coactivator recruitment biochemical assay; hit rate 43% among 790; in the data active = activation above about 20%;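 note: 0% = vehicle wells and 100% = reference agonist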
PPARg SRC3 ag – human PPARgamma SRC-3 recruitment agonism, confirmation; shares compounds with PPARg SRC-3 ag; biochemical PPARgamma-SRC-3 coactivator recruitment, agonist mode; activation, % at 8 µM; hit rate 29% among 790; in the data active = activation above about 24%;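 note: 0% = vehicle wells and 100% = reference agonist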
* hit, by the source's call; nt = no result given. Cut-off read from the data, not from the text of the source, unless noted: active = activation above about 22%; inactive = the rest.

SMILES	PPARg SRC-3 ag	PPARg SRC-2 ag	PPARg SRC-1 ag	SRC1 TRFRET art	TR-FRET SRC-2 ct	SRC3 TRFRET art	PPARg SRC2 conf	PPARg SRC1 conf	PPARg SRC3 ag
COc1ccccc1CNC(=O)CSc1cc(=O)n(C)c2ccccc12	10	25*	22*	2191	2116*	1939	7	9	5
O=C(O)c1cc(-c2cccnc2)nc2ccc(Br)cc12	13	16	25*	2326*	1853	2133*	14	6	10
N#Cc1c(-c2ccccc2Cl)cc(-c2ccccc2)[nH]c1=S	6	3	8	1755	1570	1776	nt	nt	nt
Cc1nc2cc(C(=O)O)ccc2n1-c1ccc(F)cc1F	6	6	0	nt	1608	nt	nt	nt	nt
COc1cc2oc(=O)cc(C)c2c(OC)c1OC	2	3	6	1724	1448	1792	nt	nt	nt
Brc1ccc(-c2nc3ccccc3s2)s1	93*	63*	71*	nt	3008*	nt	89*	66*	59*
O=C(Sc1nnc(-c2ccccc2)o1)N1c2ccccc2Sc2ccccc21	25	31*	16	nt	1691	nt	48*	34*	33*
O=C(Nc1nc(=O)c2ccccc2s1)c1ccc(Cl)cc1	16	6	20*	nt	1596	nt	11	11	8
N#Cc1cc(Oc2cccc3cccnc23)c(-n2nnc3ccccc32)cc1C#N	5	3	5	nt	1613	nt	nt	nt	nt
COc1ccc(Br)cc1/C=N/NC(=O)c1nc(-c2ccccc2)n2c1CCCCC2	-10	-3	7	nt	1647	nt	nt	nt	nt
Cc1cc(=O)oc2c(C(=O)/C=C\c3cccs3)c(O)ccc12	-3	-1	2	1766	1427	1335	nt	nt	nt
C=CCc1cc2c(oc(=O)c3ccccc32)c(C)c1O	19	26*	28*	2491*	2206*	2419*	21	13	14
CS(=O)(=O)N1CCN(c2ccc(NC(=O)c3ccccc3)cc2)CC1	1	16	2	1880	1676	1483	nt	nt	nt
Cc1nc2ccc(NC(=O)c3cc(S(=O)(=O)N(C)c4ccccc4)ccc3Cl)cc2s1	3	-3	-4	1567	1528	1598	nt	nt	nt
COc1cccc(C2C=C(c3ccc(Br)s3)Nc3ncnn32)c1OC (configuration not stated)	17	27*	33*	3079*	2137*	2570*	57*	48*	36*
CCOc1cccc(C2C(C(=O)c3ccc(C)o3)=C(O)C(=O)N2c2nccs2)c1 (configuration not stated)	22	27*	22*	nt	2000*	nt	13	8	8
CN1C(=O)/C(=C/C=C2\SCCN2C)N(C)C1=S	20	5	23*	1709	1893	1670	13	12	12
Cc1cc2cc(CNC(=O)c3ccc(S(=O)(=O)N4CCCC4)cc3)ccc2n1C	88*	83*	60*	nt	5041*	nt	100*	84*	59*
CCOc1ccc(CN2CCCC(CNC(=O)c3ccc(F)cc3)C2)cc1CO (configuration not stated)	1	2	1	1582	1591	1550	nt	nt	nt
CC(C)(C)OC(=O)C(Cl)(C(=O)OC(C)(C)C)c1ccc2nnnn2n1	-2	3	-4	1701	1667	1295	nt	nt	nt
C/C(=N/NS(=O)(=O)c1ccc(Cl)cc1)c1cccc(NC(=O)c2ccc(Cl)cc2Cl)c1	-1	24*	18	nt	1666	nt	7	8	5
CCN(CC)c1ccc(/C=C(/C#N)c2nc3ccc(C)cc3[nH]2)c(OC(C)C)c1	8	1	7	nt	1540	nt	nt	nt	nt
Cc1ccccc1OCC(=O)NC(=S)Nc1ccc2c3c(cccc13)CC2	14	11	8	nt	1639	nt	nt	nt	nt
Cn1c(=O)cc(SCC(=O)NCCN2CCN(c3ccccc3F)CC2)c2cc(Cl)ccc21	92*	107*	82*	nt	3707*	nt	59*	39*	42*

Screens as filed in PubChem BioAssay.
